Reference: PubChem BioAssay (NCATS)
Inconclusive results are not listed. Activity calls are given as the source filed them. Calls follow the shape of the dose curve; as a rule, active = well fitted inhibition curve with a large enough effect; inconclusive = small, poorly fitted or top-dose-only effect; inactive = flat fitted curve, though single readings scatter.

Assays:
Assay in all cases: qHTS profiling for inhibitors of Plasmodium falciparum proliferation (AID 504749); also: nearly all actives have a fitted effect of over 60% in size
Details in all cases: P. falciparum in erythrocytes, SYBR Green DNA, 72 h; series mostly up to 28.7 µM
[1] = test system: ATS189
In short: (§1)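 Parasite proliferation within erythrocytes, 72 h exposure. Endpoint: SYBR Green I fluorescence after overnight lysis at room temperature. Controls: 0.29 uM artemisinin, DMSO.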

[2] = test system: ATS95
In short: as §1

[3] = test system: C2A
In short: as §1

[4] = test system: CP185
In short: as §1

[5] = test system: CP191
In short: as §1

[6] = test system: CP192
In short: as §1

[7] = test system: CP194
In short: as §1

[8] = test system: CP201
In short: as §1

[9] = test system: CP211
In short: as §1

[10] = test system: CP215
In short: as §1

[11] = test system: CP217
In short: as §1

[12] = test system: CP238
In short: as §1

[13] = test system: CP247
In short: as §1

[14] = test system: CP250
In short: as §1

[15] = test system: CP252
In short: as §1

[16] = test system: CP256
In short: as §1

[17] = test system: CP262
In short: as §1

[18] = test system: CP237
In short: as §1

[19] = test system: CP260
In short: as §1

[20] = test system: CP203
In short: as §1

Measured: Potency
Potency is read from the fitted curve at half-maximal effect.

CCN1CCN(c2cc3c(cc2F)c(=O)c(C(=O)O)cn3C2CC2)CC1
not listed: [18] | [19] | [20]
inactive: all other assays above

CC(C)COC(=O)c1ccc(N)cc1
not listed: [8] | [20]
inactive: all other assays above

Nc1ccc(/C=C/c2ccc(N)cc2S(=O)(=O)O)c(S(=O)(=O)O)c1
not listed: [20]
inactive: all other assays above

O=S1(=O)c2cccc3cccc(c23)N1CCCN1CCN(c2ccc(F)cc2)CC1
not listed: [20]
inactive: all other assays above

O=C(O)c1cc2cc(Cc3cccnc3)ccc2o1
not listed: [20]
inactive: all other assays above

NC(=NCCCCCCN=C(N)/N=C(\N)Nc1ccc(Cl)cc1)/N=C(\N)Nc1ccc(Cl)cc1
active: [1] 1780 nM | [2] 2000 nM | [3] 2240 nM | [4] 1780 nM | [5] 1120 nM | [6] 1690 nM | [7] 1510 nM | [8] 3790 nM | [9] 1510 nM | [10] 1900 nM | [11] 2000 nM | [18] 891 nM | [12] 2240 nM | [13] 2240 nM | [14] 2240 nM | [15] 2000 nM | [16] 1410 nM | [19] 1000 nM | [17] 1510 nM

N[C@H](CO)C(=O)O
not listed: [10] | [20]
inactive: all other assays above

Cc1c(N(C)CS(=O)(=O)O)c(=O)n(-c2ccccc2)n1C
not listed: [10] | [20]
inactive: all other assays above

CCCN1CCCC[C@H]1C(=O)Nc1c(C)cccc1C
active: [18] 6310 nM
not listed: [20]
inactive: all other assays above

C[C@H](O)C(=O)Nc1c(I)c(C(=O)NC(CO)CO)c(I)c(C(=O)NC(CO)CO)c1I
not listed: [20]
inactive: all other assays above

O=C(OCCOCCO)c1ccccc1Nc1cccc(C(F)(F)F)c1
not listed: [20]
inactive: all other assays above

NCCc1ccn[nH]1
not listed: [20]
inactive: all other assays above

Cc1ccc(O)c2ncccc12
not listed: [7] | [19]
inactive: all other assays above

COc1ccc(CCN2CCC(Nc3nc4ccccc4n3Cc3ccc(F)cc3)CC2)cc1
active: [1] 4470 nM | [2] 3980 nM | [3] 2510 nM | [4] 3550 nM | [5] 2240 nM | [6] 12000 nM | [7] 9530 nM | [8] 7570 nM | [9] 15100 nM | [11] 3550 nM | [18] 2240 nM | [12] 3550 nM | [13] 3980 nM | [14] 2240 nM | [15] 3160 nM | [16] 3550 nM | [19] 1000 nM

CCCCCC=CCC=CCCCCCCCC(=O)OCC
not listed: [20]
inactive: all other assays above

Cc1c(C)n(Cc2ccccc2)c2ccc(C(=O)OCCN(C)C)cc12
not listed: [8] | [10] | [20]
inactive: all other assays above

C[C@]12CCC(=O)C=C1CC[C@H]1[C@@H]3CC[C@](O)(C(=O)CO)[C@@]3(C)C[C@H](O)[C@@]12F
not listed: [20]
inactive: all other assays above

Cc1c(C(C)C)c(=O)n(-c2ccccc2)n1C
not listed: [20]
inactive: all other assays above

Oc1ccc(Cl)cc1Sc1cc(Cl)ccc1O
not listed: [7] | [10] | [11] | [20]
inactive: all other assays above

CCN(CC)C(=O)N1CCN(C)CC1
not listed: [20]
inactive: all other assays above

Cc1c(F)c(N2CCNC(C)C2)cc2c1c(=O)c(C(=O)O)cn2C1CC1 (stereo unspecified)
not listed: [20]
inactive: all other assays above

CC(=O)c1ccc2c(c1)N(CCCN1CCC(CCO)CC1)c1ccccc1S2
not listed: [7] | [10] | [18] | [19] | [20]
inactive: all other assays above

C[N+]1(CCCCC[N+]2(C)CCCC2)CCCC1
not listed: [20]
inactive: all other assays above

CCOc1ccc(NC(=O)CC(C)O)cc1 (stereo unspecified)
not listed: [20]
inactive: all other assays above

Cc1ncc(CSSCc2cnc(C)c(O)c2CO)c(CO)c1O
not listed: [20]
inactive: all other assays above

CC(O)(P(=O)(O)O)P(=O)(O)O
not listed: [20]
inactive: all other assays above

Cc1c(C)n(CCN(C)C)c2ccc(C(=O)OCCN(C)C)cc12
active: [18] 11200 nM
not listed: [19] | [20]
inactive: all other assays above

C#C[C@]1(O)CC[C@H]2[C@@H]3CCc4cc(OC5CCCC5)ccc4[C@H]3CC[C@@]21C
not listed: [2] | [5] | [16] | [17]
inactive: all other assays above
